In PubChem BioAssay (NCI):
The panel holds about 83,000 compounds, 20% with a hit somewhere; the sample as a whole holds those more often.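 Testing used 96-well plates and a 48-hour single-concentration exposure. Example: -40 means 40% of the starting cells died.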 Values without a mark were called inactive. The source made the active and inactive calls. Rule for the calls: active = growth percent below 10; inactive = the rest.

Experiments:
Test in all cases: NCI-60 one-dose screen, 48 h (100 = growth as untreated, 0 = no growth, -100 = all killed)
Settings in all cases: 10 µM unless noted
SK-MEL-2 melanoma = system: SK-MEL-2 melanoma
EKVX NSCLC = system: EKVX NSCLC
SN12C renal = system: SN12C renal
UO-31 renal = system: UO-31 renal
TK-10 renal = system: TK-10 renal
ACHN renal = system: ACHN renal
CAKI-1 renal = system: CAKI-1 renal
A498 renal = system: A498 renal
MOLT-4 leukemia = system: MOLT-4 leukemia
CCRF-CEM leukemia = system: CCRF-CEM leukemia

| SMILES | growth (SK-MEL-2 melanoma) | growth (EKVX NSCLC) | growth (SN12C renal) | growth (UO-31 renal) | growth (TK-10 renal) | growth (ACHN renal) | growth (CAKI-1 renal) | growth (A498 renal) | growth (MOLT-4 leukemia) | growth (CCRF-CEM leukemia) |
| --- | --- | --- | --- | --- | --- | --- | --- | --- | --- | --- |
| COC(=O)c1cc(-c2ccccc2)[nH]c1N/N=C/c1c(Cl)cccc1Cl | -4.44% (active) | -1.92% (active) | 35.2% | 42.3% | 26.4% | 44% | 5.94% (active) | -45.8% (active) | -9.43% (active) | – |
| CCCc1cc(NC)nc(S(=O)(=O)CC)n1 | 115% | 104% | 99.1% | 91.8% | 110% | 107% | 98.1% | 113% | 107% | – |
| Nc1ncnc2c1N=C(c1ccc3c(c1)OCO3)CC(c1ccc([N+](=O)[O-])cc1)N2 (stereo not given) | 60.8% | 87.4% | 84% | 64.1% | 112% | 82.4% | 99.2% | 67.3% | 99.3% | – |
| CN(C)CCNc1nc2c3cc(Cl)ccc3nn2c2ccccc12 | 95.2% | 49.8% | 40.9% | 28.2% | 97.8% | 22.7% | 40.4% | -6.05% (active) | 15.9% | – |
| O=C(N/N=C/c1ccc(F)cc1)c1ccc(C(F)(F)F)nc1Nc1cccc(C(F)(F)F)c1 | -29.1% (active) | 4.22% (active) | -12.1% (active) | -18.4% (active) | 3.93% (active) | -3.72% (active) | -7.66% (active) | -1.26% (active) | -20.3% (active) | – |
| O=C(Cn1cc(CN2C(=O)c3ccccc3S2(=O)=O)nn1)Nc1nc2ccccc2s1 | 95.3% | 105% | 105% | 69.1% | 97.5% | 90.5% | 89.6% | 108% | 115% | – |
| CCOC(=O)c1nc(Nc2ccc(NC(=O)Nc3ccc(F)cc3)cc2)c2ccccc2n1 | 103% | 97.4% | 99.4% | 81% | 120% | 102% | 91.1% | 62% | 98.5% | – |
| Cc1ccccc1NC(=O)c1sc2nc(C)c(C(=O)/C=C/c3ccccc3)cc2c1N | 34.8% | 59.6% | 3.45% (active) | 19.7% | 11.7% | 33.3% | 25.5% | 29.3% | 17.4% | – |
| C/C(Nc1ccc(Cl)c(Cl)c1)=C1\CCOC1=O | 97% | 77.4% | 88.9% | 84.3% | 104% | 79.7% | 57.7% | 93.5% | 80.9% | – |
| Fc1cc(F)cc(C(c2c[nH]c3ccccc23)c2c[nH]c3ccccc23)c1 | 58.8% | 80.6% | 95.7% | 52.9% | 144% | 87.7% | 90.9% | 71.7% | 81.8% | – |
| CNC(=O)c1cc(Oc2ccc3nc(NC(C)=O)sc3c2)ccn1 | 94.9% | 97.8% | 106% | 95% | 104% | 104% | 89.2% | 106% | 90.4% | – |
| O=[N+]([O-])c1ccc(N/N=C(/C(=N/Nc2ccc([N+](=O)[O-])cc2)c2ccccc2)c2ccccc2)cc1 | 11.2% | 94.1% | 81.4% | 51.8% | 94.4% | -1.56% (active) | 53.7% | 101% | 73.9% | – |
| O=C(c1ccc(Cl)cc1)N1CCN(c2ccnc3cc(Cl)ccc23)CC1 | 88.9% | 96.4% | 91.2% | 58% | 108% | 85.8% | 85.7% | 55.6% | 87.1% | – |
| CCOP(=O)(OCC)c1nc(-c2ccccc2)oc1NCc1cccnc1 | 111% | 104% | 103% | 89.7% | 101% | 103% | 97.3% | 102% | 101% | 108% |
| O=C(NCCCCNC(=O)OCc1ccc2c(Cl)cc(Cl)c(O)c2n1)OCc1ccc2c(Cl)cc(Cl)c(O)c2n1 | 29.6% | 91.3% | 28.1% | 37.2% | 61.3% | 26.2% | 13.1% | -1.85% (active) | 22.6% | – |
| O=C(Nc1ccc(NC(=O)c2cc(=O)[nH]c3ccccc23)cc1)Nc1cccc(C(F)(F)F)c1 | 92.5% | 66.8% | 54.2% | 71% | 134% | 95% | 71.5% | 100% | 79.6% | – |
| CS(=O)(=O)Nc1cc(-c2ccc3ncnc(Nc4c(Cl)ccc5c4OCO5)c3c2)cnc1Cl | -65.7% (active) | -34.1% (active) | 9.89% (active) | -71.4% (active) | -59.4% (active) | 11.7% | -30.4% (active) | -65.3% (active) | -15.1% (active) | – |
| O=C1/C(=C\c2cn(-c3ccccc3)nc2-c2ccc(-c3cccs3)cc2)CCc2ccccc21 | 70.4% | 68.5% | 66.8% | 54.2% | 101% | 79.5% | 41.2% | 10.3% | 49.1% | – |
| Cc1cc(=O)[nH]c2c(C#N)cnn12 | 102% | 97% | 97.4% | 83.8% | 101% | 98.8% | 93.6% | 93.1% | 105% | – |
| O=C1/C(=C/c2ccc(F)cc2)COc2ccc(O)c(O)c21 | 74.8% | 51.4% | -49.9% (active) | -96.9% (active) | 17.8% | -67.1% (active) | 9.04% (active) | 105% | 4.21% (active) | – |
| CCOC(=O)C1=NN(c2ccccc2)C(=O)/C1=C\N1C(=O)CC(=O)NC1=S | – | 103% | 95.6% | 77.4% | 96% | 101% | 41.2% | 104% | 99% | 96.2% |
